Shown are actives, neighbours in structure and some others; about 21% of the full set was active somewhere.
AMA1 RON2 block – AMA1-RON2 (P. falciparum) interaction inhibition. AlphaScreen AMA1-biotinylated RON2 peptide binding. Potency, µM (titrated, usually from 58.2 µM), inactives show at the top dose activity change, negative = inhibition, actives largely listed as inhibitors. actives 0.2% (n = 360,000). AID 720542;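 note: potency is the fitted concentration of half-maximal effect; 0% = vehicle wells and -100% = peptide control; nearly all actives have a fitted effect of over 45% in size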
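AMA1 (3D7) with his tag at 25 nM final met compounds first, then biotinylated RON2 peptide at 25 nM; detection used donor plus acceptor beads, 10 µg/mL apiece, read by AlphaScreen after 30 min at room temperature.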
Pf growth 96h – inhibits malaria parasite growth, 96 h | P. falciparum luciferase reporter growth, 96 h | Potency, µM (titrated, usually from 28.7 µM), for the others: at the highest dose activity change, negative = inhibition, hits mostly inhibitors | actives 6.9% (n = 320,000); note: potency is the fitted concentration of half-maximal effect; % is set by controls: 0 for no effect and ±100 for the full control effect
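Erythrocytes infected with luciferase-expressing P. falciparum were dispensed at 2% hematocrit and 0.05% parasitemia (final), then incubated with compounds 96 hours at 37 C in 5% CO2. Luminescence after detection reagent addition reported growth.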
Cycloheximide cs – counter-screen hit for Shiga toxin inhibitors, cycloheximide. max response, %. actives 12% (n = 300,000). cell reporter, cycloheximide protein synthesis inhibition counterscreen. AID 2314; in the data active = max response mostly above about 13%, no sharp cut-off; inactive = mostly below about 14%; note: read at 38.3 µM for the half of the compounds with a filed dose; 0% is about no effect
HCV inh – blocks hepatitis C virus | Potency, µM (top dose mostly 41.8 µM), for inactives: at the highest dose activity change, negative = inhibition, most hits filed as inhibitors | actives 3.4% (n = 340,000) | Huh7.5.1 HCVcc-Cre infection, luciferase reporter, 44 h; note: potency is the fitted concentration of half-maximal effect; % is set by controls: 0 for no effect and ±100 for the full control effect
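Antiviral activity was scored by luciferase reporter output from cells infected with HCVcc-Cre (~0.5 moi) in presence of compound, 44 h infection period, cells seeded 1,000/well 4 h prior.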
Pf growth 48h – inhibits P. falciparum growth in the first generation, 48 h. P. falciparum luciferase growth in erythrocytes, 48 h. Potency, µM (series often up to 28.7 µM), inactives show at the highest dose activity change, negative = inhibition, usual class: inhibitors. actives 5.9% (n = 310,000). AID 504832; note: potency is the fitted concentration of half-maximal effect; % is set by controls: 0 for no effect and ±100 for the full control effect
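Luciferase-expressing parasites in RBCs, 2% Hct / 0.1% parasitemia final; RPMI 1640 + 0.5% Albumax; 37 C, 5% CO2, one generation; luminescence read-out, lower signal = inhibition.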
Shiga toxin inh – inhibitors of Shiga toxin in Vero cells; actives 9.2% (n = 290,000); inhibition, % at 38.7 µM; Vero cells, Shiga toxin protein synthesis inhibition reporter; AID 2315; in the data active = inhibition mostly above about 28%, no sharp cut-off; inactive = mostly below about 43%; note: 0% is about no effect
* hit, by the source's call; i = inactive; ? = inconclusive; . = not tested or not shown; + = active, no number; ! = not active in a repeat; [ ] = remark or other dose. Unless noted, calls come from the whole dose curve; as a rule, active = well fitted curve in the direction sought with a large enough effect; inconclusive = small, poorly fitted or top-dose-only effect, or another doubt; inactive = no such curve, though single readings can be large; an effect the other way counts as inactive or inconclusive.

SMILES	AMA1 RON2 block	Pf growth 96h	Cycloheximide cs	HCV inh	Pf growth 48h	Shiga toxin inh
COc1cc(C=C2C(=O)NC(=O)NC2=O)ccc1OS(=O)(=O)c1ccccc1[N+](=O)[O-]	-17%	?	21	-16%	32%	57*
Cc1cc(-c2nc3ccccc3[nH]2)ccc1N	-20%	?	24	-6%	162%	144*
CC(C)(C)c1cc(NC(=O)c2cccnc2)no1	8%	-25%	31*	14%	37%	79
Nc1ccc2c(c1)C(O)c1cccc(C(=O)O)c1-2 (centres undefined)	1%	.	.	4%	.	.
Cc1ccc(COc2ccc(C)nc2[N+](=O)[O-])cc1	-7%	226%	50*	?	476%	83*
CC(=O)c1ccc(NC(=O)CSc2ccc(-c3ccc(-n4cccn4)cc3)nn2)cc1	0%	45%	.	-5%	14%	.
O=C(c1ccco1)N1CCN(Cc2cc(=O)c(OCc3ccccc3F)co2)CC1	9%	?	.	6%	?	.
Cc1ccc(S(=O)(=O)N2CCOCC2)cc1C(=O)OCC(=O)Nc1ccc(Cl)cn1	-9%	.	.	.	.	.
Cc1ccc(S(=O)(=O)N2CCN(CC(=O)NC3CCCc4ccccc43)CC2)c(C)c1 (centres undefined)	-14%	.	6	?	-29%	-18
O=C(Nc1ccc(Cl)cn1)c1cccc2ccccc12	-1%	5%	18*	-21%	30%	.
O=C(N/N=C/C1CC2CCC1C2)c1c[nH]c2ccccc12 (centres undefined)	65%	-11%	23*	20%	19%	40
Cc1ccccc1S(=O)(=O)NC(=O)C1(C)CCN1C(=O)Cc1cc(F)ccc1F (centres undefined)	-4%	.	.	.	.	.
O=C(COc1cccc(Cl)c1)Nc1nc(-c2ccc(S(=O)(=O)N3CCOCC3)cc2)cs1	15%	9.3µM*	-2	?	8.3µM*	8
CC(NC(=O)c1cccs1)C1CCCO1 (centres undefined)	11%	?	-1	10%	26%	3
Cc1ccc(Nc2nnc(-c3ccc4c(c3)OCO4)o2)c(C)c1	-1%	52%	32*	-8%	40%	62*
O=C1c2ccccc2S(=O)(=O)N1CC1CC(c2ccccc2Cl)=NO1 (centres undefined)	8%	16%	86*	-3%	124%	+
CCCCNC(=S)Nc1cccc2cnccc12	-6%	-11%	-3	10µM*	8%	-6
CN1C(=O)/C(=C/c2ccc(N3CCCCCC3)o2)C(=O)NC1=S	-2%	378%	40*	-13%	421%	64*
COC(=O)C1=C(C(=O)OC)[C@@H]2N(C)c3ccc(OC)cc3[C@@]23C[C@@H](C(=O)OC)N(C(=O)COCc2ccccc2)C3=N1	?	.	.	17%	.	.
C=CCn1c(C(C)C)nc2ccccc21	6%	11%	-7	-6%	-4%	-10
Cc1ccc(NC(=O)CSc2nc(=O)n(CCCN3CCOCC3)c3c2CCCC3)cc1	-7%	-24%	.	-16%	13µM*	.
O=C(Nc1ccc([N+](=O)[O-])cc1)c1ccccc1F	9%	?	39*	6%	272%	117*
CCOC(=O)C1CCCN(Cc2cc(=O)oc3cc(C)c(C(C)C)cc23)C1 (centres undefined)	-7%	0%	11	?	-25%	21
CCOc1ccc(NC(=O)CCC(=O)NNC(=O)c2ccc(Br)o2)cc1	22%	-25%	-1	-8%	21%	-2
OC1(c2cccc(C(F)(F)F)c2)CCN(c2ccc(-c3ccccc3)nn2)CC1	-2%	3.7µM*	38*	?	118%	67*
SMILES	AMA1 RON2 block	Pf growth 96h	Cycloheximide cs	HCV inh	Pf growth 48h	Shiga toxin inh
COc1ccccc1C(=O)Nc1nnc(SCC(=O)NCC2CCCO2)s1 (centres undefined)	-16%	75%	40*	-1%	185%	115*
O=C(NCc1ccccc1)c1cccc(COc2cc(Cl)ccc2Cl)c1	4%	?	41*	?	18%	118*
Cc1cc(C(=S)N2CCOCC2)c(C)n1-c1ccc(Cl)cc1	-2%[11.6 µM]	8%	10	-3%	?	19
C=CCn1cc(C(=O)NCC2CCCO2)c(=O)c2cc(S(=O)(=O)N3CCCCCC3)ccc21 (centres undefined)	-4%	4%	-5	?	12µM*	-14
CCCCCCN1C[C@@H](n2cc(C3CC3)nn2)[C@H](O)C[C@@H]1c1ccccc1	0%	.	.	.	.	.
COCC(=O)N(C)C[C@@H]1Oc2cc(-c3ccc(F)cc3)ccc2S(=O)(=O)N([C@H](C)CO)C[C@H]1C	21%	.	.	.	.	.
CCOC(=O)C1=CCN(S(=O)(=O)c2ccccc2C)C1c1ccc(C)cc1 (centres undefined)	3%	.	.	.	.	.
CCCCN(C=O)c1c(CC)nc2ccc(C(=O)NCCCn3ccnc3)cn12	-7%	.	.	.	.	.
N#Cc1c(NC(=O)COC(=O)C2CC3C=CC2C3)oc(-c2ccccc2)c1-c1ccccc1 (centres undefined)	-4%	9.3µM*	4	1%	-88%	-4
O=C(CSc1nnc(COc2ccc(Cl)cc2)n1Cc1ccco1)c1ccccc1F	4%	?	2	?	-16%	20
Cc1cc(C)nc(N/N=C/c2cc(C)n(CC(F)(F)F)c2C)n1	66%	?	22	0%	?	33
O=C(CCOc1ccccc1)N1CCN(c2ccc(O)cc2)CC1	8%	?	47*	-21%	-15%	63*
COc1cccc(NC(=O)C/C(C)=N/NC(=O)c2ccccc2Cl)c1	95%	10%	25*	4%	3%	55*
O=C(N/N=C/c1ccc([N+](=O)[O-])o1)c1ccccc1-n1cccc1	-24%	?	-1	?	?	-4
Cc1ccc(Cc2nc3ccccc3[nH]2)cc1	17%	-29%	8	-18%	1%[0.00184 µM]	31
COc1ccc(OCc2cc(C(=O)N(C)C3CCOC3)no2)c(Cl)c1 (centres undefined)	7%	-26%	27*	-2%	23%	43
COCCNC(=O)c1ccc2c(=O)n(Cc3ccco3)c(SCC(=O)NC3CCCC3)nc2c1	0%	12µM*	1	-4%	.	-12
Cc1cccc(C)c1-n1c(C)cc(/C=N/NC(=O)c2ccncc2)c1C	0%	?	2	15%	?	-11
Cc1ccccc1-c1cnc(C(O)c2ccc(C(C)(C)C)cc2)[nH]1 (centres undefined)	28%	.	.	.	.	.
CCCCC(=O)Nc1nc2ccc(C(=O)OC)cc2s1	-3%	383%	27*	?	219%	97*
c1ccc(-c2nc(NC3CC3)nc(-n3ccnc3)n2)cc1	3%	-3%	1	2.5µM*	13µM*	12
CCN(CC)CCCn1c2c(c(SCC(=O)N3CCCc4ccccc43)nc1=O)CCC2	-11%	?	.	-10%	-4%	.
O=C(c1ccc(Cl)c(Cl)c1)N1CCN(c2ccccn2)CC1	1%	?	1	20%	-2%	-7

From PubChem BioAssay
